# In PubChem BioAssay (NCATS):
# Records with an inconclusive call do not appear. Active and inactive are the calls of the source. The call rests on the fitted dose curve; in most records, active means well fitted inhibition curve with a large enough effect; inconclusive means small, poorly fitted or top-dose-only effect; inactive means no such curve, though single readings can be large or run the other way.
# Assay: qHTS Screen of the MIPE 4.0 Collection Against Ewings Sarcoma (TC32) (AID 1259256); further: nearly all actives have a fitted effect of over 45% in size
# Settings: TC32 Ewing sarcoma viability, CellTiter-Glo, 48 h; series mostly up to 45.8 µM
# Summary of the method: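 Cells plated in serum-containing RPMI (5% FBS) and treated with compound dilutions for 48 h. Readout luminescent viability; normalization relied on vehicle (no inhibition) and media-only columns (full inhibition).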
# Potency means the concentration at half of the fitted maximal effect.
row,Structure (SMILES),Potency
1,CON=C(C(=O)N[C@@H]1C(=O)N2C(C(=O)O)=C(CSC(=O)c3ccco3)CS[C@H]12)c1csc(N)n1,inactive
2,COc1cc2c(Nc3ccc(Cl)c(Cl)c3F)ncnc2cc1OCC1C[C@@H]2CN(C)C[C@H]2C1,13.2 µM (active)
3,CCn1c(=O)c2c(nc(C=Cc3ccc(OC)c(OC)c3)n2C)n(CC)c1=O,inactive
4,CC[C@H]1OC(=O)[C@H](C)[C@@H](O[C@H]2C[C@@](C)(OC)[C@@H](O)[C@H](C)O2)[C@H](C)[C@@H](O[C@@H]2O[C@@H](C)C[C@H](N(C)C)[C@@H]2O)[C@](C)(O)C[C@@H](C)C(=O)[C@H](C)[C@@H](O)[C@]1(C)O,inactive
5,Cc1nc(NC(=O)N2CCC[C@@H]2C(N)=O)sc1-c1ccnc(C(C)(C)C(F)(F)F)c1,6.62 µM (active)
6,C#Cc1cccc(Nc2ncnc3cc(OCCOC)c(OCCO)cc23)c1,8.33 µM (active)
7,O=C(Nc1ccc(Oc2ccnc3[nH]ccc23)c(F)c1)c1cccn(-c2ccc(F)cc2)c1=O,inactive
8,O=C(O)C[C@H](O)C[C@H](O)C=Cc1c(C2CC2)nc2ccccc2c1-c1ccc(F)cc1,1.05 µM (active)
9,COC[C@H](NC(=O)c1cnc(C)s1)C(=O)N[C@@H](COC)C(=O)N[C@@H](Cc1ccccc1)C(=O)[C@@]1(C)CO1,0.148 µM (active)
10,Cc1ccc([N+](=O)[O-])cc1S(=O)(=O)N(C)N=Cc1cnc2ccc(Br)cn12,0.0469 µM (active)
11,COc1cc(C=CC(=O)CC(=O)C=Cc2ccc(O)c(OC)c2)ccc1O,12.1 µM (active)
